According to PubChem BioAssay (EPA / NIEHS):
“And” between values parts separate entries of the source, which are not always exact repeats. Equal values may be shown once. Results filed as inconclusive are left out. The source made the active and inactive calls. The calls were made as follows, unless noted: active = hit-call score of the fitted dose curve at least 0.9, where 1 is the maximum; inconclusive = response in the unintended direction; inactive = score below 0.9.

Columns and labels:
[1] = tested on: Thyroperoxidase (TPO), gene 54314; experiment: CCTE_Simmons_AUR_rTPO: CCTE's Amplex UltraRed Assay for Thyroperoxidase (TPO) Inhibition, Simmons Lab (AID 2283662);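 as to AC50: potency for loss of signal meaning inhibition of peroxidase activity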
Method in brief: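 Rat thyroid microsomes (5 ug protein) with 25 uM Amplex UltraRed and 300 uM H2O2 in 200 mM phosphate buffer, 30 min at 37C in dark; fluorescence 544/590 nm. Eight concentrations, 5 nM–87.5 uM final, 0.5% DMSO, triplicate biological replicates.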

[2] = CEETOX_H295R_MTT_cell_viability: Viability Assessment in the CeeTox HT-H295R MTT Assay (AID 2283718; active = hit-call score of the fitted dose curve at least 0.9, where 1 is the maximum; inactive = score below 0.9;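 as to AC50: curve fitted both ways so AC50 may mark viability loss or gain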)
Method in brief: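 Human H295R adrenal cells, prestimulated 48 h with 10 uM forskolin, were exposed 48 h to chemicals in 0.1% DMSO. Viability was measured in the same wells by MTT (0.5 mg/ml, 4 h, 37 C), absorbance 570/650 nm, as percent of controls.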

[3] = target: Luciferin 4-monooxygenase (Photinus pyralis) (UniProt P08659); experiment: CCTE_Simmons_QuantiLum_inhib_2: CCTE's Firefly Luciferase Inhibition Assay, Simmons Lab (AID 2283767);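 as to AC50: potency for inhibitors that lower luciferase luminescence relative to DMSO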
Luciferin 4-monooxygenase (Photinus pyralis), sequence (P08659 whole entry, looked up): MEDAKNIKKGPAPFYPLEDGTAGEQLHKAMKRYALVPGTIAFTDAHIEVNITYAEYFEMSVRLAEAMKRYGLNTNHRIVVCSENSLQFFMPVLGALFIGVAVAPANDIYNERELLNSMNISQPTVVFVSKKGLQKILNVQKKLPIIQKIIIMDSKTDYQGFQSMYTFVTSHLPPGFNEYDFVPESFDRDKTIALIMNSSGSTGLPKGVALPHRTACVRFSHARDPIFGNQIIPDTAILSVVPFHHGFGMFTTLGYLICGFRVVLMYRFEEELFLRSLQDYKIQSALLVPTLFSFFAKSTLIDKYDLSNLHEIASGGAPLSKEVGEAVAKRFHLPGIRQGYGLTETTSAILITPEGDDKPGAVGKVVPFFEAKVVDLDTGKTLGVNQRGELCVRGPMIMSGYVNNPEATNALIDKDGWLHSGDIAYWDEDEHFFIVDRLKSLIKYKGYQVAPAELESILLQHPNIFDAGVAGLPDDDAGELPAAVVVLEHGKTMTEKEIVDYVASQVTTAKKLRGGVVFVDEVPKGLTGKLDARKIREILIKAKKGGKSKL
Method in brief: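 Counter-screen for nonspecific enzyme inhibition: purified firefly luciferase incubated 30 min at 37C with chemicals up to 87.5 uM final, then luminescence measured after luciferin/dATP injection; activity fitted against DMSO baseline.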

Q: Which results are given for `COc1ccc(N=Nc2cc(C)c(N=Nc3ccc(S(=O)(=O)O)cc3)cc2OC)cc1`?
A: AC50 [1]: 53.9 µM (active); outcome [2]: inactive; AC50 [3]: 53.8 µM (active)

Q: For `CC(CN=Cc1ccccc1O)N=Cc1ccccc1O` (stereo unspecified), which AC50 [1] is on record?
A: Its AC50 is 26 µM (active).

Q: And the AC50 [2]?
A: Its AC50 is 2.57 µM (active).

Q: What about the outcome [3] of the same compound?
A: The outcome was “inactive”.

Q: Which AC50 [1] does the source give for `CCCCCC(C=O)=Cc1ccccc1` here?
A: The AC50 was 19.4 µM (active).

Q: And the outcome [3]?
A: The outcome was “inactive”.

Q: With `O=C(O)CCCCCCCCC(=O)O` as the compound, how does the outcome [1] read?
A: Its outcome is “inactive”.

Q: What about the outcome [3] of the same compound?
A: Its outcome is “inactive”.

Q: With `CCCCCCCCC=CCCCCCCCC1=NCCN1CCO` as the compound, how does the AC50 [1] read?
A: Its AC50 is 37.9 µM (active) and 8.64 µM (active).

Q: What about the outcome [3] of the same compound?
A: Its outcome is “inactive”.

Q: Which AC50 [1] does the source give for `CC(C)CCCCCCCCCCCCCCC(=O)O` here?
A: Its AC50 is 43.8 µM (active).

Q: What about the outcome [3] of the same compound?
A: Its outcome is “inactive”.

Q: With `CCc1cc(Cc2cc(CC)cc(C(C)(C)C)c2O)c(O)c(C(C)(C)C)c1` as the compound, how does the AC50 [1] read?
A: Its AC50 is 1.8 µM (active).

Q: And the outcome [3]?
A: The outcome was “inactive”.

Q: For `Nc1ccc2cc(S(=O)(=O)O)cc(O)c2c1N=Nc1ccccc1C(F)(F)F`, which AC50 [1] is on record?
A: Its AC50 is 20.2 µM (active).

Q: What about the AC50 [3] of the same compound?
A: The AC50 was 51.7 µM (active).

Q: With `COc1ccccc1N=Nc1c(S(=O)(=O)O)cc2cc(S(=O)(=O)O)cc(NC(C)=O)c2c1O` as the compound, how does the AC50 [1] read?
A: The AC50 was 34.8 µM (active).

Q: And the AC50 [3]?
A: Its AC50 is 13.8 µM (active).

Q: What does the source list for `CCCCCCCCc1ccc(S(=O)(=O)O)cc1`?
A: AC50 [1]: 43.8 µM (active); outcome [3]: inactive

Q: With `CCc1cc(C(C)(C)C)c(O)c(C(C)(C)C)c1` as the compound, how does the AC50 [1] read?
A: Its AC50 is 4.83 µM (active).

Q: And the outcome [2]?
A: The outcome was “inactive”.

Q: What about the outcome [3] of the same compound?
A: The outcome was “inactive”.

Q: With `CCOc1ccc(N=Nc2ccc(C=Cc3ccc(N=Nc4ccc(OCC)cc4)cc3S(=O)(=O)O)c(S(=O)(=O)O)c2)cc1` as the compound, how does the AC50 [1] read?
A: Its AC50 is 30.2 µM (active).

Q: And the outcome [3]?
A: Its outcome is “inactive”.

Q: What does the source list for `O=c1c(O)c(-c2ccc(O)cc2)oc2cc(O)cc(O)c12`?
A: AC50 [1]: 0.0805 µM (active); AC50 [3]: 34.3 µM (active)

Q: Which results are given for `[O-]n1ccccc1=S.[O-]n1ccccc1=S.[Zn+2]`?
A: AC50 [1]: 3.72 µM (active); outcome [3]: inactive
